In PubChem BioAssay (NCATS):
Inconclusive results are not listed. The source made the active and inactive calls. The call rests on the fitted dose curve; in most records, active means well fitted curve in the direction sought with a large enough effect; inconclusive means small, poorly fitted or top-dose-only effect, or another doubt; inactive means no such curve, though single readings can be large; an effect the other way counts as inactive or inconclusive.

Key:
[1] = biological target: Glutathione peroxidase 1 (Homo sapiens) (UniProt P07203); assay: Primary qHTS Assay for Inhibitors of Recombinant Selenoprotein Glutathione Peroxidase 1 (GPX1) (AID 1845191); further: nearly all actives have a fitted effect of over 65% in size; on activity, negative = inhibition: on the % scale 0 is the no-effect control and ±100 the full control effect
How it was run: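 NADPH consumption tracked by fluorescence at 340/450 nm between t=0 and t=15 min, room temperature. Final mix: 10 nM GPX1, 100 nM glutathione reductase, 1 mM GSH, 0.5 mM NADPH, 0.5 mM cumene hydroperoxide, 0.01% BSA; 30 min compound–enzyme preincubation.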

[2] = biological target: Phospholipid hydroperoxide glutathione peroxidase GPX4 (Homo sapiens) (UniProt P36969); assay: Primary qHTS Assay for Inhibitors of Recombinant Selenoprotein Glutathione Peroxidase 4 (GPX4) (AID 1845192); further: nearly all actives have a fitted effect of over 65% in size; on activity change, negative = inhibition: series mostly up to about 50 µM; on the % scale 0 is the no-effect control and ±100 the full control effect
How it was run: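 NADPH consumption followed by fluorescence at 340/450 nm, t=0 and after 15 min at room temperature. Reaction started with cumene hydroperoxide (0.5 mM final) after 30 min compound–GPX4 preincubation; final 200 nM GPX4, 100 nM GR, 1 mM GSH, 0.5 mM NADPH.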

[3] = biological target: Luciferin 4-monooxygenase (Photinus pyralis) (UniProt P08659); assay: Primary firefly luciferase (FLuc) qHTS assay for identification of artifact compounds. (AID 1845220); further: nearly all actives have a fitted effect of over 60% in size;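 on activity change, negative = inhibition: series mostly up to about 54 µM; plate controls were DMSO vehicle for no effect and no enzyme for full effect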
How it was run: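 FLuc 10 nM; luciferin 10 uM; ATP 10 uM; Tris-acetate pH 7.6, Mg-acetate 10 mM; 15 min RT preincubation; 5 min reaction; luminescence.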

[4] = Primary fluorescence-based thiol-reactive (MSTI) qHTS assay for identification of artifact compounds. (AID 1845221);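 further: series mostly up to about 54 µM; thiol-reactive compounds lower the probe fluorescence signal; nearly all actives have a fitted effect of over 65% in size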
How it was run: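 One-hour, room-temperature, dark incubation of compound with 4 uM MSTI in PBS (pH 7.4, 2% DMSO) precedes a fluorescence read at 525 nm excitation, 598 nm emission; Hill-equation fitting yields concentration-response values.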

[5] = test system: Nanoluciferase (engineered Oplophorus gracilirostris luciferase); assay: Primary Nanoluciferase (NLuc) qHTS assay for identification of artifact compounds. (AID 1845222);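 further: NLuc secreted into diluted conditioned medium of S16 cells; series mostly up to about 54 µM; 0% = DMSO and -100% = no enzyme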
How it was run: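 NLuc from S16 cell medium (1:55) plus test compounds, 15 min, room temperature. Luminescence after Nano-Glo (1:100) addition, 5 min.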

[6] = Primary redox qHTS assay for identification of artifact compounds. (AID 1845223);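 further: 0% = DMSO and 100% = reference compound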
How it was run: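 Redox-cycling detection via DTT (250 uM final) oxidation coupled to Amplex Red (25 uM)/HRP (250 mU/mL) in HBSS. 15 min preincubation plus 30 min after DTT, room temperature. Ex/Em 525/598 nm; 4-parameter Hill fit against DMSO and 10 uM DA3003.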

Sequence of Phospholipid hydroperoxide glutathione peroxidase GPX4 (Homo sapiens) (P36969 whole entry, looked up): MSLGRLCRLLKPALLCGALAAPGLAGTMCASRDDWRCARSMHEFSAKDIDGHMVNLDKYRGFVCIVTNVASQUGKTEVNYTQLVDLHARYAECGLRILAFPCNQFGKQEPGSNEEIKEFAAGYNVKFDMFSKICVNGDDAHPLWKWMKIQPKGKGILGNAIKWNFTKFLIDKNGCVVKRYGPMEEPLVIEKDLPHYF
Sequence of Glutathione peroxidase 1 (Homo sapiens) (P07203 whole entry, looked up): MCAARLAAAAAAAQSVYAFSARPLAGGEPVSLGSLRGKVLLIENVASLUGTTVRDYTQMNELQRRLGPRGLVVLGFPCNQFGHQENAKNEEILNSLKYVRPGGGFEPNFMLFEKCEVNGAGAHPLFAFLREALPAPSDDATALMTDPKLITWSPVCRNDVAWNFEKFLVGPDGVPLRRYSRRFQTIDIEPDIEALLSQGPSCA

NC(=O)c1cccc(-c2cc(OC(=O)NC3CCCCC3)ccc2O)c1
inactive: Potency [1] | Potency [2] | Potency [3] | Potency [4] | Potency [5] | Potency [6]

COc1cc(C(=O)NC2CCN(C)CC2)ccc1Nc1ncc2c(n1)N(C1CCCC1)CC(F)(F)C(=O)N2C
inactive: Potency [1] | Potency [2] | Potency [3] | Potency [4] | Potency [5] | Potency [6]

COc1cc2c(cc1O)CC[C@H]1[C@@H]2CC[C@]2(C)[C@H](O)CC[C@@H]12
inactive: Potency [1] | Potency [2] | Potency [3] | Potency [4] | Potency [5] | Potency [6]

Cc1nc(NC(=O)N2CCCC2C(N)=O)sc1-c1csc(C(C)(C)C)n1 (centres undefined)
inactive: Potency [1] | Potency [2] | Potency [3] | Potency [4] | Potency [5] | Potency [6]

O=C(O)c1ccccc1NC(=O)N1CCC(c2ccccc2C(F)(F)F)CC1
inactive: Potency [1] | Potency [2] | Potency [3] | Potency [4] | Potency [5] | Potency [6]

O=C(NCC(O)CO)c1ccncc1Nc1ccc(I)cc1F (centres undefined)
inactive: Potency [1] | Potency [2] | Potency [3] | Potency [4] | Potency [5] | Potency [6]

CC(C)(O)C1CCC(C)(C2CCC3(C)C4CCC5C(C)(C(=O)OC6OC(CO)C(O)C(O)C6O)C(O)CC(O)C56CC46CCC23C)O1 (centres undefined)
inactive: Potency [1] | Potency [2] | Potency [3] | Potency [4] | Potency [5] | Potency [6]

CC12CCC(OC3OC(CO)C(O)C(OC4OC(CO)C(O)C(O)C4O)C3O)CC1=CCC1C2CCC2(C)/C(=C3/COC(=O)C3)CCC12O (centres undefined)
inactive: Potency [1] | Potency [2] | Potency [3] | Potency [4] | Potency [5] | Potency [6]

CC(O)CO[C@@H]1O[C@H](CO)[C@@H](O)[C@H](O)[C@H]1O (some centres undefined)
inactive: Potency [1] | Potency [2] | Potency [3] | Potency [4] | Potency [5] | Potency [6]

CC1CCC2(C(=O)O)CCC3(C)C(=CCC4C5(C)CCC(OC(=O)/C=C/c6ccccc6)C(C)(C)C5CCC43C)C2C1C (centres undefined)
inactive: Potency [1] | Potency [2] | Potency [3] | Potency [4] | Potency [5] | Potency [6]

CC1(O)CCCC2(C)C1CCC13CC(CO)C(CCC12)C3 (centres undefined)
inactive: Potency [1] | Potency [2] | Potency [3] | Potency [4] | Potency [5] | Potency [6]

C[C@@H]1CC[C@@]2(OC1)O[C@H]1C[C@H]3[C@@H]4CC=C5C[C@@H](O)CC[C@]5(C)[C@H]4CC[C@]3(C)[C@H]1[C@@H]2C
inactive: Potency [1] | Potency [2] | Potency [3] | Potency [4] | Potency [5] | Potency [6]

C[C@@H]1CCN(C(=O)N2CCCC2)C[C@@H]1N(C)c1ncnc2[nH]ccc12
inactive: Potency [1] | Potency [2] | Potency [3] | Potency [4] | Potency [5] | Potency [6]

CC(=O)O[C@@H]1[C@H](O[C@@H]2O[C@@H](CO)[C@H](O)[C@H]2O)[C@@H](O[C@@H]2O[C@@H](C)[C@H](O[C@@H]3OC[C@@H](O)[C@H](O)[C@H]3O)[C@@H](O)[C@H]2O)[C@H](OC(=O)[C@]23CCC(C)(C)C[C@H]2C2=CCC4[C@@]5(C)CC[C@H](O[C@@H]6O[C@H](C(=O)O)[C@@H](O)[C@H](O)[C@H]6O[C@@H]6O[C@H](CO)[C@H](O)[C@H](O)[C@H]6O)[C@@](C)(C=O)C5CC[C@@]4(C)[C@]2(C)CC3)O[C@@H]1C (some centres undefined)
inactive: activity, negative = inhibition [1] -3.42% [at 9.52 µM] | activity change, negative = inhibition [2] 2.32% [at 9.73 µM] | activity change, negative = inhibition [3] 4.46% [at 11.6 µM] | activity change, negative = thiol reactive [4] 321% [at 11.5 µM] | activity, negative = inhibition [5] 0% [at 11.6 µM] | redox activity (% of DA3003) [6] 1.35% [at 11.5 µM]

C/C(=C\CC[C@@H](C)[C@H]1CC(O)[C@@]2(C)C3CC[C@H]4C(C)(C)[C@@H](OC5OCC(O)C(O)C5OC5OC(CO)C(O)C(O)C5O)CC[C@@]45C[C@@]35CC(O)[C@]12C)C(=O)O (some centres undefined)
inactive: Potency [1] | Potency [2] | Potency [3] | Potency [4] | Potency [5] | Potency [6]

C[C@@H]1O[C@@H](O[C@H]2[C@H](O[C@H]3[C@H](O[C@H]4CC[C@@]5(C)C(CC[C@]6(C)C5CC=C5[C@@H]7CC(C)(C)CC[C@]7(C(=O)O[C@@H]7O[C@H](CO)[C@@H](O[C@@H]8O[C@@H](C)[C@H](O)[C@@H](O)[C@H]8O)[C@H](O)[C@H]7O)CC[C@]56C)C4(C)C)OC[C@H](O)[C@@H]3O)O[C@H](CO)[C@@H](O)[C@@H]2O)[C@H](O)[C@H](O)[C@H]1O (some centres undefined)
inactive: outcome [1] inactive [at 9.52 µM] | activity change, negative = inhibition [2] 0.115% [at 9.73 µM] | outcome [3] inactive [at 11.6 µM] | activity change, negative = thiol reactive [4] 125% [at 11.5 µM] | activity, negative = inhibition [5] 4.91% [at 11.6 µM] | redox activity (% of DA3003) [6] 19.8% [at 11.5 µM]

C=C(CCC1=C(C)[C@H]2[C@H](CC3[C@@H]4CC=C5C[C@@H](O)C[C@@H](O)[C@]5(C)C4[C@H](O)C[C@@]32C)O1)CO[C@@H]1O[C@H](CO)[C@@H](O)[C@H](O)[C@H]1O (some centres undefined)
inactive: Potency [1] | Potency [2] | Potency [3] | Potency [4] | Potency [5] | Potency [6]

CC(C)CNCc1ccc(-c2ccccc2S(=O)(=O)N2CCCC2)cc1
inactive: Potency [1] | Potency [2] | Potency [3] | Potency [4] | Potency [5] | Potency [6]

C[C@@H]1O[C@@H](O[C@H]2[C@H](OC(=O)[C@]34CCC(C)(C)C[C@H]3C3=CCC5[C@@]6(C)CC[C@H](O[C@@H]7O[C@H](C(=O)O)[C@@H](O)[C@H](O)[C@H]7O[C@@H]7O[C@H](CO)[C@H](O)[C@H](O)[C@H]7O)[C@@](C)(C=O)C6CC[C@@]5(C)[C@]3(C)C[C@H]4O)O[C@H](C)[C@H](O[C@@H]3O[C@H](C)[C@H](O)[C@H](O)[C@H]3O)[C@@H]2O)[C@H](O)[C@H](O)[C@H]1O[C@@H]1OC[C@@H](O)[C@H](O[C@@H]2O[C@H](CO)[C@@H](O)[C@H](O)[C@H]2O)[C@H]1O (some centres undefined)
inactive: activity, negative = inhibition [1] 1.71% [at 9.52 µM] | outcome [2] inactive [at 9.73 µM] | outcome [3] inactive [at 6.45 µM] | activity change, negative = thiol reactive [4] 292% [at 6.41 µM] | activity, negative = inhibition [5] 4.73% [at 6.45 µM] | redox activity (% of DA3003) [6] 3.32% [at 6.41 µM]
